Test results: ChEMBL document CHEMBL3988442, “University of Dundee, Small-Polar-MMV Screening Library” (2021)

Target: T1, Aspartate--tRNA(Asp/Asn) ligase (Mycobacterium tuberculosis (strain ATCC 25618 / H37Rv)) (UniProt P9WFW3)
T1 sequence (whole entry): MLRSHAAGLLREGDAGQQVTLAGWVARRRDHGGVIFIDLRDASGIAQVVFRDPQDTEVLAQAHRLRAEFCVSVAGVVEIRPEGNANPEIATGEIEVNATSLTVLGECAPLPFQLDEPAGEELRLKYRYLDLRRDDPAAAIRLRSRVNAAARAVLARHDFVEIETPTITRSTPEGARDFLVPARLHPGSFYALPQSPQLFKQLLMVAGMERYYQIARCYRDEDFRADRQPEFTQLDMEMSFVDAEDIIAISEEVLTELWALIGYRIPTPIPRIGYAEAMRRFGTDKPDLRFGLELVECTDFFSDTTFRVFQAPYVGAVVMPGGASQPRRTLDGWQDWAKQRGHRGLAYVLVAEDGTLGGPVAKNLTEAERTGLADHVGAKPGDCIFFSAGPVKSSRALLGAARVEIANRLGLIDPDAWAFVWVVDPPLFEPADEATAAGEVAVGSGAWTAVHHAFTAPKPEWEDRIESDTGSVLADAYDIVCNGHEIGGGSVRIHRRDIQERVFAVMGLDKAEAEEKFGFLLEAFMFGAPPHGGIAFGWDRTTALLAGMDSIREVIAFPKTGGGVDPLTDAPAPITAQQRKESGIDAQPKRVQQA
Assay: Assay for Asp RNA synthetase-1 from Mycobacterium tuberculosis
Type: functional
Set-up: scale not given: in the data most compounds retested in dose-response had high values
Settings: 30 µM

Question: `CCc1n[nH]c(C2CN(C(=O)c3nc(C)ncc3Cl)CCO2)n1` (stereo not given) was tested. Which Percent Effect did it give?
Answer: 0%

Question: `CC(C)c1nc(C2CCCN2C(=O)c2cnc[nH]2)no1` (stereo not given) was tested. Which Percent Effect did it give?
Answer: 0.204%

Question: How did the Percent Effect turn out when `NC[C@H]1CC[C@H](C(NC(=O)c2ccccn2)c2ccccn2)CC1` (stereo not given in full) was run?
Answer: 1.43%

Question: With `CCc1nc(C2CCCN2C(=O)CCNS(C)(=O)=O)no1` (stereo not given) as the molecule, how does the Percent Effect read?
Answer: -7.34%

Question: With `CC(C)CN1CCN(C(=O)Nc2cc(C(F)(F)F)c[nH]c2=O)CC1` as the molecule, how does the Percent Effect read?
Answer: -1.79%

Question: Which Percent Effect does the source give for `CC(=O)NC1CCCN(C(=O)NCc2cccnc2N(C)C)C1` (stereo not given) here?
Answer: -7.86%

Question: For `O=C(C1CCC1)N1CCN(c2snc3ccccc23)CC1`, which Percent Effect is on record?
Answer: 2.29%

Question: For `Clc1ccc(-n2cc(CNC3CCc4ncnn4C3)cn2)cc1` (stereo not given), which Percent Effect is on record?
Answer: -5.31%

Question: `FC(F)(F)Cn1ccnc1CN1CCOC(Cn2cccn2)C1` (stereo not given) was tested. Which Percent Effect did it give?
Answer: 1.38%

Question: For `CN(CCC(F)(F)F)C(=O)C1CCCN1C(=O)OC(C)(C)C` (stereo not given), which Percent Effect is on record?
Answer: 4.8%

Question: `CCOC(=O)NC(CNC(=O)CCc1ccccn1)CC(C)C` (stereo not given) was tested. Which Percent Effect did it give?
Answer: 1.17%

Question: With `O=C(NCCC1=CCCCC1)C1CCCN(c2ccc3nncn3n2)C1` (stereo not given) as the molecule, how does the Percent Effect read?
Answer: -1.84%

Question: With `Cc1cnn(CC2CN(CC(=O)NCc3ccccn3)CCO2)c1` (stereo not given) as the molecule, how does the Percent Effect read?
Answer: -8.24%

Question: For `COCCNC(=O)NCCc1ccn(-c2ccccc2)n1`, which Percent Effect is on record?
Answer: -4.41%

Question: Which Percent Effect does the source give for `Cc1cnn(CCC(=O)N2CCOC(c3nc(C(C)(C)C)n[nH]3)C2)c1` (stereo not given) here?
Answer: -1.81%

Question: For `O=C(CCn1cccn1)N1C[C@@H]2CC[C@H](C1)N(Cc1ccccn1)C2=O`, which Percent Effect is on record?
Answer: 0.301%

Question: With `COc1ccc(CN2CCC3(CC2)NC(=O)CC3c2ccncc2)cc1` (stereo not given) as the molecule, how does the Percent Effect read?
Answer: 5.29%

Question: For `CCc1cc(NCC(O)CN2CCCCC2)n2ncnc2n1` (stereo not given), which Percent Effect is on record?
Answer: 8.06%

Question: How did the Percent Effect turn out when `COc1ccc(NC(C)C(=O)N2CCN(Cc3ccccc3)CC2)cn1` (stereo not given) was run?
Answer: 3.97%

Question: How did the Percent Effect turn out when `Cc1ccc(OCCC(=O)NC2CCc3nccn3C2)cc1` (stereo not given) was run?
Answer: -1.56%

Question: With `CC(=O)N1N=C(c2ccccc2)OC1C(=O)NCCc1cccc(Cl)c1` (stereo not given) as the molecule, how does the Percent Effect read?
Answer: -3.19%

Question: How did the Percent Effect turn out when `CCn1c(CN2CCC(O)(C(=O)OC)CC2)nc2c(F)cccc21` was run?
Answer: -3.57%

Question: For `CC(C)N1Cc2c(C(=O)N3CCOCC3)nn(C)c2C1`, which Percent Effect is on record?
Answer: 0.382%

Question: With `CCOc1ccccc1C(CC(=O)Nc1ccccc1F)NC(C)=O` (stereo not given) as the molecule, how does the Percent Effect read?
Answer: -4.12%

Question: For `Cc1ccc(C(CNCC2CC2)N2CCOCC2)s1` (stereo not given), which Percent Effect is on record?
Answer: 3.84%

Question: Which Percent Effect does the source give for `CCN(C)c1ncnc2c1CCN(C(=O)N1CCCC1)CC2` here?
Answer: 9%

Question: How did the Percent Effect turn out when `CS(=O)(=O)CCN1CCC2(CCCN(C3CCOCC3)C2=O)C1` (stereo not given) was run?
Answer: 1.8%

Question: With `O=C(c1ccnnc1)N1C[C@H]2CCC[C@@]2(COCC2CCOCC2)C1` as the molecule, how does the Percent Effect read?
Answer: 3.07%

Question: How did the Percent Effect turn out when `O=C([C@H]1COC[C@H]2CN(C3CCCC3)C[C@H]21)N1CCCCO1` was run?
Answer: 5.94%

Question: How did the Percent Effect turn out when `Cc1cc(C)c(CNC(=O)NCC(O)COc2ccccc2)c(=O)[nH]1` (stereo not given) was run?
Answer: 4.61%

Question: Which Percent Effect does the source give for `CNc1nc(C(=O)N2CCCC(c3nccn3CC3CCC3)C2)cs1` (stereo not given) here?
Answer: 10.9%

Question: For `COc1ccc(-n2ccc(C(=O)N3CCN(C)CC3C)n2)cc1` (stereo not given), which Percent Effect is on record?
Answer: -10.9%

Question: `Cn1nc2c(cc1=O)CN(Cc1nc(-c3cccs3)no1)CC2` was tested. Which Percent Effect did it give?
Answer: 1.81%

Question: How did the Percent Effect turn out when `Cc1cnc(N2CC3(CCN(C(=O)c4ccoc4)C3)C2)nc1` was run?
Answer: 0.713%

Question: How did the Percent Effect turn out when `CC(C)CCn1[nH]c(CNc2ccccc2)nc1=O` was run?
Answer: 5.27%

Question: How did the Percent Effect turn out when `CC(NC(=O)N1CCN(c2ccc(Cl)cc2)CC1)C(=O)N1CCSCC1` (stereo not given) was run?
Answer: -5.11%

Question: For `CN(C)C(=O)N1CCN(C(=O)CCc2ccccc2)[C@H]2CS(=O)(=O)C[C@H]21`, which Percent Effect is on record?
Answer: 3.33%

Question: Which Percent Effect does the source give for `CC(C)C(Sc1nnnn1-c1ccccc1)C(=O)NCc1cccnc1` (stereo not given) here?
Answer: 1.64%

Question: How did the Percent Effect turn out when `CS(=O)(=O)CC(=O)N1C[C@@H]2COC[C@]2(c2nnc(C3CC3)o2)C1` was run?
Answer: -1.72%

Question: `CN(Cc1nnc(C2CC2)n1C)C1CCN(Cc2ccc(F)cc2)C1` (stereo not given) was tested. Which Percent Effect did it give?
Answer: 11.8%
